# “And” between values parts separate entries of the source, which are not always exact repeats. Identical values can stand only once. Where a structure was tested more than once in an assay, its records may differ in their call. The source made the active and inactive calls. The calls were made as follows: active = hit-call score of the fitted dose curve at least 0.9, where 1 is the maximum; inactive = score below 0.9.
# Read-out: CD69, CD69 (gene 969)
# Assay: BSK_SAg_CD69: BioMAP Diversity Plus: SAg Assay for CD69 Biomarker Activity (AID 2283089)
# Conditions: primary human HUVEC with PBMC; actives raise or lower the signal
# Procedure: BSK_SAg is a cell-based, multiplexed-readout assay that uses umbilical vein endothelium and peripheral blood mononuclear cells, a human vascular primary cell co-culture, with measurements taken at 24 hours after chemical dosing in a 96-well plate.BSK_SAg_CD69 is one of 10 assay component(s) measured or calculated from the BSK_SAg assay. It is designed to make measurements of enzyme-linked immunosorbent assay, a form of binding reporter, as detected with fluorescence intensity signals by Enzyme-linked immunosorbent assay technology.Data from the assay component BSK_SAg_CD69 was analyzed into 1 assay endpoint. This assay endpoint, BSK_SAg_CD69, was analyzed with bidirectional fitting relative to DMSO as the negative control and baseline of activity. Using a type of binding reporter, gain or loss-of-signal activity can be used to understand changes in the signaling as they relate to the gene CD69. Furthermore, this assay endpoint can be referred to as a primary readout, because this assay has produced multiple assay endpoints where this one serves a signaling function. To generalize the intended target to other relatable targets, this assay endpoint is annotated to the cytokine intended target family, where the subfamily is inflammatory factor.
# The levels of cell surface (or secreted, indicated by the prefix "s") biomarker endpoints were measured by ELISA. Overt cytotoxicity to cells in confluent adherent cultures (all systems other than the BT system) was assessed by measuring total protein levels using sulforhodamine B (SRB) staining in parallel cultures at the time of biomarker measurements, indicated as SRB endpoints. For proliferation assays for adherent cell types, individual cell types are cultured at sub-confluence and relative cell numbers quantified by SRB staining at time points optimized for each system (48 h: 3C and CASM3C systems; 72 h: BT and HDF3CGF systems; 96 h: SAg system). SRB was performed by staining cells with 0.1% SRB after fixation with 10% TCA and reading wells at 560 nm.Viability and proliferation of PBMC (T cells) was quantified by Alamar Blue reduction for the SAg and BT systems. For PBMC viability (referred to as PBMC Cytotoxicity within the assay endpoint names), cells were plated (75,000/well in a 96-well plate) and then chemical samples added for 1 h before addition of activators, SEB and TSST-1 (20 ng/mL final concentration each). Cells were incubated for 90 h. Then, Alamar Blue (20 uL/well) (Invitrogen, Cat DAL1100) was added for 6 h, and the plates were read with a fluorescence microplate reader at 546/580 nm (excitation/emission). For PBMC proliferation, cells were plated and activated as above but incubated for only 16 h prior to addition of Alamar Blue. Plates were read after 6 h.
Structure (SMILES),outcome,AC50
CN(C)C(=O)Cl,inactive,–
O=S(=O)(F)C(F)(F)C(F)(F)C(F)(F)C(F)(F)C(F)(F)C(F)(F)C(F)(F)C(F)(F)F,inactive,–
CC(Cc1ccc(OCC(=O)O)cc1)NCC(O)c1csc(C(F)(F)F)n1 (stereo not given),inactive,–
OCC(F)(F)OC(F)(F)C(F)(F)OC(F)(F)C(F)(F)OC(F)(F)F,–,24.4 µM (active) and 45.7 µM (active)
O=C(O)C=CC(F)(C(F)(F)F)C(F)(F)F,inactive,–
Cc1c([N+](=O)[O-])cc2c(c1[N+](=O)[O-])C(C)(C)CC2(C)C,inactive,–
CCOP(=S)(OCC)SCSc1ccc(Cl)cc1,–,20 µM (active)
c1ccc2c(c1)sc1ccccc12,inactive,–
CCOS(=O)(=O)OCC,inactive,–
ClC(Cl)(Cl)c1ccccc1,inactive,–
O=C(O)C(F)(F)OC(F)(F)C(F)(F)OC(F)(F)C(=O)O,inactive,–
CCOP(=S)(OCC)SCn1nnc2ccccc2c1=O,inactive,–
CC(C)(C)c1ccc(O)cc1,inactive,–
Nc1cc2c3c(c1)C(c1ccccc1)=N[C@@H](NC(=O)c1cccnc1)C(=O)N3CC2,–,0.837 µM (active)
O=[N+]([O-])c1ccc(Cl)c(Cl)c1,inactive,–
C=CC(=O)OCC(CC)(COC(=O)C=C)COC(=O)C=C,–,2.3 µM (active)
CCOP(=S)(NC(C)C)Oc1ccccc1C(=O)OC(C)C (stereo not given),inactive,–
CCC1(c2ccccc2)C(=O)N=C(O)NC1=O (stereo not given),inactive,–
C=CC(=O)OCC(F)(F)C(F)F,–,38.5 µM (active) and 30 µM (active)
CCCCc1ccccc1,inactive,–

Structure (SMILES),outcome,AC50
O=P(Oc1ccccc1)(Oc1ccccc1)Oc1ccccc1,–,31.6 µM (active)
FC(F)(F)C(F)(C(F)(F)F)C(F)(F)C(F)(F)CC1CO1 (stereo not given),inactive,–
OCC1CO1 (stereo not given),inactive,–
OCC(F)(F)OC(F)(F)C(F)(F)OC(F)(F)C(F)(F)OC(F)(F)CO,inactive,12.9 µM (active)
Nc1ccc(Cl)cc1,inactive,–
COP(N)(=S)OC,inactive,–
CSC(C)(C)C=NO,inactive,–
CCCCN(CCCC)SN(C)C(=O)Oc1cccc2c1OC(C)(C)C2,–,27.6 µM (active)
CCOP(=S)(Oc1ccc([N+](=O)[O-])cc1)c1ccccc1 (stereo not given),inactive,–
Nc1ccc2ccccc2c1,inactive,–
CCCCC(CC)COP(=O)(Oc1ccccc1)Oc1ccccc1 (stereo not given),–,13.3 µM (active)
CC(Cl)CN(C)C (stereo not given),inactive,–
COCCOCCO,inactive,–
c1ccc(OP(Oc2ccccc2)Oc2ccccc2)cc1,inactive,–
CCCCCCCc1ccc(O)cc1,–,39.2 µM (active)
CCNc1nc(Cl)nc(NC(C)(C)C)n1,inactive,–
CCOC(=O)c1ccccc1C(=O)OCC,inactive,–
[N-]=[N+]=[N-],inactive,–
c1ccc2c(c1)Nc1ccccc1S2,inactive,–
